Measurements reported in PubChem BioAssay.
A number with no mark means an inactive call. A call without a number means that no potency is given here. For some assays here: Potency and affinity values are given separately. Active and inactive are the calls of the source. Unless noted, no rule for the calls is given here.

Legend:
[1] = antimalarial activity against Dd2 strain (AID 2302;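 active = growth inhibition above 50% at the single 2 µM test dose, taken to imply half-maximal potency below 2 µM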); conditions: P. falciparum Dd2 in RBCs, LDH growth readout, 72 h; at 2 µM; active compounds read high
[2] = HepG2 cytotoxicity, primary screen, cytotoxicity control for P. falciparum antimalarial project, cell-based, ATP luminescence (AID 2303;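 active = inhibition above 50%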); conditions: HepG2 viability, 24-48 h, at 10 µM, active compounds read high
[3] = molecular target: L-lactate dehydrogenase (Plasmodium falciparum (isolate CDC / Honduras)) (UniProt Q27743); test: PfLDH activity inhibition – cell lysate, 3D7 strain, counter-screen for P. falciparum growth inhibition project (AID 2304); conditions: P. falciparum 3D7 crude extract, LDH APAD/NBT absorbance; at 2 µM; active compounds read high
L-lactate dehydrogenase (Plasmodium falciparum (isolate CDC / Honduras)), sequence (Q27743 whole entry, looked up): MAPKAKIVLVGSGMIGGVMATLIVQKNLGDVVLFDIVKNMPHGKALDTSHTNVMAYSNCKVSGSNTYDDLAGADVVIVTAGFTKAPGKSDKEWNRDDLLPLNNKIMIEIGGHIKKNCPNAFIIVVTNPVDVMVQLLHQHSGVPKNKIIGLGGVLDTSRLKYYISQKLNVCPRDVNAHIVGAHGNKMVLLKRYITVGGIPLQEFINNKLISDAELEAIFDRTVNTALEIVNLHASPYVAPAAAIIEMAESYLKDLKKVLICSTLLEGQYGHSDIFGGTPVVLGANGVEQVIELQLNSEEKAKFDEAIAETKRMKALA

[4] = inhibition of 3D7 malaria parasite growth – strain 3D7 (AID 2306); conditions: P. falciparum 3D7 erythrocytic growth, LDH absorbance, 72 h; at 2 µM; active compounds read high
[5] = molecular target: Calcium-dependent protein kinase 1 (Plasmodium falciparum (isolate 3D7)) (UniProt P62344); test: PfCDPK1 kinase inhibitors, biochemical, TCAMS library (AID 1159585; cut-off not given, nearly all actives have IC50 up to about 0.98 µM;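 also: inhibitors leave more ATP so luminescence rises with inhibition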); conditions: recombinant PfCDPK1, Kinase-Glo ATP depletion luminescence
Calcium-dependent protein kinase 1 (Plasmodium falciparum (isolate 3D7)), sequence (P62344 whole entry, looked up): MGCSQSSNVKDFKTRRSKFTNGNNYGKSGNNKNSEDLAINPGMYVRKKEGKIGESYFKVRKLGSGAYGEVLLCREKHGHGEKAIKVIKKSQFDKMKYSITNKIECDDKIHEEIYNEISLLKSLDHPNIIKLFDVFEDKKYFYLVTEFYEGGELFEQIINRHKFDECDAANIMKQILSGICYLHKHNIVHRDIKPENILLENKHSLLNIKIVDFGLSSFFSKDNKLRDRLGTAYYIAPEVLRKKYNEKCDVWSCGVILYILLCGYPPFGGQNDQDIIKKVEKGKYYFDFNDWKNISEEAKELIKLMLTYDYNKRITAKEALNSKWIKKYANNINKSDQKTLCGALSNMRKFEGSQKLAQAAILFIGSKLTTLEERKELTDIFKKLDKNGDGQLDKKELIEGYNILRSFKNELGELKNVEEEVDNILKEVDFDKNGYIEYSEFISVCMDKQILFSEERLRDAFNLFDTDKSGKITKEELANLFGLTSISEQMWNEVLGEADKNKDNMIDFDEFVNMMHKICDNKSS

[6] = molecular target: Plasmodium falciparum protein kinase 6 (PK6, PF3D7_1337100) (UniProt Q8IDW1); test: PfPK6 kinase inhibitors, biochemical, TCAMS library (AID 1159586); conditions: recombinant PfPK6, Kinase-Glo ATP depletion luminescence
Plasmodium falciparum protein kinase 6 (PK6, PF3D7_1337100), sequence (Q8IDW1 1-305): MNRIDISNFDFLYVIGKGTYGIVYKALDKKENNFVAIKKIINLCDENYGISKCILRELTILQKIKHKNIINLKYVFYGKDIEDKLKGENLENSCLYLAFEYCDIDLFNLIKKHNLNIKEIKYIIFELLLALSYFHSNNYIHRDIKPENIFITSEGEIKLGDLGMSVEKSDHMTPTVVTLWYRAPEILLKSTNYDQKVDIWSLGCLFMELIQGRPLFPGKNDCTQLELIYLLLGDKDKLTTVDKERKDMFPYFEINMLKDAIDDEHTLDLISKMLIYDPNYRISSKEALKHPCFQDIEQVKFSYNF

[7] = molecular target: Protein kinase 7 (PK7), Plasmodium falciparum 3D7 (PF3D7_0213400) (UniProt Q7YTF7); test: inhibition of Plasmodium PK7 catalytic activity – biochemical, TCAMS antimalarial set, Kinase-Glo luminescence (AID 1159587); conditions: recombinant PfPK7, Kinase-Glo ATP depletion luminescence
Protein kinase 7 (PK7), Plasmodium falciparum 3D7 (PF3D7_0213400), sequence (Q7YTF7 1-343): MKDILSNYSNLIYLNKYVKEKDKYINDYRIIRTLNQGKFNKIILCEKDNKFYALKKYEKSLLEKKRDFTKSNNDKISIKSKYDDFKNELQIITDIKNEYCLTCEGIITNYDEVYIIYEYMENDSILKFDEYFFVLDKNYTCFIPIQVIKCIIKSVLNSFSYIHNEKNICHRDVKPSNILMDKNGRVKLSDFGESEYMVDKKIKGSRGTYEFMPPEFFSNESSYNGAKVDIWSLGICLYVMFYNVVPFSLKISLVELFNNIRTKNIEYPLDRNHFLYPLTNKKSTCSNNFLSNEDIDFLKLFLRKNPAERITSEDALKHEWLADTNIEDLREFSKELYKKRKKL

[8] = molecular target: Calcium-dependent protein kinase 4 (Plasmodium falciparum (isolate 3D7)) (UniProt Q8IBS5); test: PfCDPK4 kinase inhibitors, biochemical, TCAMS library (AID 1159588; cut-off not given, nearly all actives have IC50 up to about 0.91 µM); conditions: recombinant PfCDPK4, Kinase-Glo ATP depletion luminescence
Calcium-dependent protein kinase 4 (Plasmodium falciparum (isolate 3D7)), sequence (Q8IBS5 whole entry, looked up): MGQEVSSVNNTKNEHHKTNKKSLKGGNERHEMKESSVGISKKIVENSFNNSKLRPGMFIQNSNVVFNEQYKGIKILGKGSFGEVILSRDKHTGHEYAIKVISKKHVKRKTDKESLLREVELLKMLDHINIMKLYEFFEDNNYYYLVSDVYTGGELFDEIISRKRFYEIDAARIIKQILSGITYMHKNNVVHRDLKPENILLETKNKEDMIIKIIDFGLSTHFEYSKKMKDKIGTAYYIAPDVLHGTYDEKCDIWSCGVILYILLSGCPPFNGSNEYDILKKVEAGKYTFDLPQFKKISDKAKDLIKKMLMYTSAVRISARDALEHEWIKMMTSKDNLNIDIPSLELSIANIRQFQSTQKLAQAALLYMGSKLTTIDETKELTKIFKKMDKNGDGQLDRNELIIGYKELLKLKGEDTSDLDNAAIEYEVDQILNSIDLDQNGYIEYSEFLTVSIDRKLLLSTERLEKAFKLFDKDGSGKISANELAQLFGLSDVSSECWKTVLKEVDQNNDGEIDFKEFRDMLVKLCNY

SMILES | growth inhibition [1] | inhibition [2] | inhibition [3] [%] | growth inhibition [4] | outcome [5] | outcome [6] | outcome [7] | outcome [8]
COc1c(OC)c(OC)c2ccccc2c1CCNCCCCNCCc1c(OC)c(OC)c(OC)c2ccccc12 | 72% (active) | 100% (active) | -3 | 99% (active) | inactive | inactive | inactive | inactive
CC1CC(C)CN(CCCNc2ccc(C(=O)Nc3ccc(C(F)(F)F)cc3)cc2[N+](=O)[O-])C1 (stereo not given) | 99% (active) | 31% | -2 | 101% (active) | inactive | inactive | inactive | inactive
Cc1noc(-c2cccs2)c1C(=O)NCCc1cccc(Cl)c1 | 95% (active) | -17% | 0 | 97% (active) | inactive | inactive | inactive | inactive
COc1cccc(OC)c1OCCCON1C(N)=NC(N)=NC1(C)C | 96% (active) | 53% (active) | 1 | 95% (active) | inactive | inactive | inactive | inactive
COc1ccc(NC(=O)c2ccc(Br)c(C)c2)cc1N1CCN(CCCc2c[nH]c3ccccc23)CC1 | 64% (active) | 21% | 0 | 102% (active) | inactive | inactive | inactive | inactive
COc1ccc(NC(=O)c2cc(NC(=O)C3(N)CC3)c(=O)n(Cc3ccc(C(N)=O)cc3)c2)cc1 | 72% (active) | 21% | 3 | 95% (active) | inactive | inactive | inactive | inactive
Clc1ccc(C2CCN(CCCOc3ccc4c(c3)CCNCC4)CC2)cc1 | 28% | 93% (active) | -8 | 98% (active) | inactive | inactive | inactive | inactive
CCCCC(=O)N(CCOC)Cc1ccc(-c2ccc(CNCCC)cn2)cc1 | 68% (active) | 30% | -3 | 99% (active) | inactive | inactive | inactive | inactive
CCCN1CCN(c2cc(NCC)c3c4c(onc24)-c2ccccc2C3=O)CC1 | 11% | 4% | 6 | 96% (active) | inactive | inactive | inactive | inactive
c1ccc(CNCc2cccc(-c3cccc(-c4nc5ccccc5[nH]4)c3)c2)cc1 | 38% | 12% | -5 | 102% (active) | inactive | inactive | inactive | inactive
CCOC(=O)c1ccc(N2CCN(c3cc(Cl)ccc3C)CC2)c(NC(=O)Nc2ccc(Cl)c(Cl)c2)c1 | 99% (active) | 10% | -5 | 99% (active) | inactive | inactive | inactive | inactive
Cc1ccc2nc(N(CCCn3ccnc3)C(=O)C=Cc3cccs3)sc2c1 | 57% (active) | 22% | 0 | 100% (active) | inactive | inactive | inactive | inactive
O=C(NCCN1CCC(NC(=O)c2ccc(-c3ccccn3)s2)CC1)c1cccc(C(F)(F)F)c1 | 24% | 4% | -4 | 97% (active) | inactive | inactive | inactive | inactive
Cc1cccc2[nH]c(-c3ccc(-c4ccc(CNCCc5ccncc5)cc4)cc3)nc12 | 98% (active) | 34% | 0 | 100% (active) | inactive | inactive | inactive | inactive
CC(C)c1ccc(CN2CCC(CNC(=O)c3cc(-c4cccc(F)c4)cs3)C2)cc1 (stereo not given) | 46% | 59% (active) | 5 | 100% (active) | inactive | inactive | inactive | inactive
O=C(/C=C/c1ccc(Cl)c(Cl)c1)NCCCCCN1CCCC(C(=O)Nc2ccc(F)c(Cl)c2)C1 (stereo not given) | 2% | 28% | 1 | 99% (active) | inactive | inactive | inactive | inactive
N#CN1CC[C@@H](OC(=O)N[C@@H]2C[C@H]2c2ccccc2)C1 | 56% (active) | -1% | -2 | 84% (active) | inactive | inactive | inactive | inactive
CCC(CN1C(=O)C(c2ccccc2)(c2ccccc2)N=C1N)c1ccccc1 (stereo not given) | 98% (active) | 11% | -2 | 98% (active) | inactive | inactive | inactive | inactive
CCN1CCN(c2cc(C)c3cc(NC(=O)c4cc(OC)cc(OC)c4)ccc3n2)CC1 | 90% (active) | 0% | 4 | 102% (active) | inactive | inactive | inactive | inactive
CCC(Cc1cnc2nc(N)nc(N)c2n1)c1ccc(C(=O)N[C@@H](CCC(=O)O)C(=O)O)cc1 (stereo not given in full) | 98% (active) | 64% (active) | -2 | 93% (active) | inactive | inactive | inactive | inactive

SMILES | growth inhibition [1] | inhibition [2] | inhibition [3] [%] | growth inhibition [4] | outcome [5] | outcome [6] | outcome [7] | outcome [8]
Cc1nnsc1C(=O)Nc1cccc(-c2cccc(-c3nc4ccc(F)cc4[nH]3)c2)c1 | 45% | 35% | 3 | 100% (active) | inactive | inactive | inactive | inactive
C[C@H](NC(=O)c1cc(-c2ccc(C(C)(C)C)cc2)no1)C(=O)O (tested in a mixture with another compound) | 97% (active) | 31% | -4 | 91% (active) | inactive | inactive | inactive | inactive
NC(=O)c1cnc2ccc(-c3cncs3)cc2c1Nc1ccc(F)c(Cl)c1 | 99% (active) | 3% | 6 | 97% (active) | inactive | inactive | inactive | inactive
COc1ccc(Cl)cc1NC(=O)C(C)Nc1ccc(-c2ccccc2)cc1 (stereo not given) | 89% (active) | -1% | -1 | 91% (active) | inactive | inactive | inactive | inactive
CC(C)C[C@H](NC(=O)c1ccc(OCCN2CCOCC2)cc1)C(=O)N[C@H](/C=N/N1CCNC1=O)CCc1ccccc1 | 94% (active) | 1% | 4 | 89% (active) | inactive | inactive | inactive | inactive
COc1ccc(CNCc2ccccc2)cc1-c1cccc(S(=O)(=O)NCCN2CCCC2)c1 | 36% | 37% | -8 | 98% (active) | inactive | inactive | inactive | inactive
O=S(=O)(NCCN1CCCC1)c1ccc(-c2cccc(CNCc3ccc(F)cc3)c2)s1 | 50% (active) | 48% | 4 | 99% (active) | inactive | inactive | inactive | inactive
Cc1cc(NC2CCN(CC3CCCCC3)CC2)nc(Nc2ccccc2Cl)n1 | 31% | 28% | 4 | 100% (active) | inactive | inactive | inactive | inactive
O=C(Nc1ccc(F)c(F)c1)c1ccc(CN2CCCN(Cc3cccc(O)c3)CC2)cc1 | 57% (active) | 43% | -1 | 92% (active) | inactive | inactive | inactive | inactive
O=C(Nc1cccc(C(F)(F)F)c1)c1cccc(S(=O)(=O)NCC2CCCN2CC2CCCCC2)c1 (stereo not given) | 2% | 6% | 0 | 97% (active) | inactive | inactive | inactive | inactive
COc1ccc2nccc([C@@H](O)CN3CCC(NCc4ccc(OC)c(NC=O)c4)CC3)c2c1 | -1% | 0% | 3 | 97% (active) | inactive | inactive | inactive | inactive
Cc1cccc2[nH]c(-c3cccc(-c4ccc(NC(=O)c5cccnc5)cc4)c3)nc12 | 45% | 64% (active) | -1 | 100% (active) | inactive | inactive | inactive | inactive
COC(=O)c1cccc(NC(=O)NC2CCN(c3ccnc(Nc4cc(OC)c(OC)c(OC)c4)n3)C2)c1 (stereo not given) | 68% (active) | 7% | 3 | 99% (active) | inactive | inactive | inactive | inactive
CCn1cnc2c(Nc3cccc([N+](=O)[O-])c3)nc(N3CCC(N4CCCCC4)CC3)nc21 | 35% | 31% | 3 | 98% (active) | inactive | inactive | inactive | inactive
Cn1cc(-c2ccccc2C(=O)O)c(=O)c2cc(Cl)ccc21 | -4% | 16% | -1 | 89% (active) | inactive | inactive | inactive | inactive
COc1cc(NCCCCCNc2cc(Cl)nc3ccccc23)nc2ccccc12 | 54% (active) | 17% | -3 | 103% (active) | inactive | inactive | inactive | inactive
c1ccc(COc2ccc(COc3ccc(Cn4ccnc4)cc3)cc2)cc1 | 45% | 9% | 0 | 86% (active) | inactive | inactive | inactive | inactive
CCC(C)Oc1ccc2nc(N)nc(N)c2c1Cl (stereo not given) | -1% | 57% (active) | -2 | 96% (active) | inactive | inactive | inactive | inactive
COc1cc(NC(=O)/C=C/c2ccccc2OC(F)(F)F)cc(OCCN2CCCCC2)c1 | 6% | 25% | 0 | 96% (active) | inactive | inactive | inactive | inactive
N#Cc1ccc(N(CCOc2ccc(Cl)c(F)c2)Cc2ccccc2C(F)(F)F)cc1C(F)(F)F | 43% | 17% | -2 | 101% (active) | inactive | inactive | inactive | inactive
